# Measured values published in the supplement of paper PMC8728848.
# Only a selection was taken, and the strongest signals are over-represented in it overall.
# B1: Wzz (Escherichia coli) (protein)
# chain: MRTWKFPSVRVMMRVENNNVSGQNHDPEQIDLIDLLVQLWRGKMTIIISVIVAIVLAIGYLAVAKEKWTSTAIITQPDVGQIAGYNNAMNVIYGQAAPKVSDLQETLIGRFSSAFSALAETLDNQEEPEKLTIEPSVKNQQLPLTVSYVGQTAEGAQMKLAQYIQQVDDKVNQELEKDLKDNIALGRKNLQDSLRTQEVVAQEQKDLRIRQIQEALQYANQAQVTKPQIQQTGEDITQDTLFLLGSEALESMIKHEATRPLVFSSNYYQTRQNLLDIDNLDVDKLDIHAYLYVMKPTLPIRRDSPKKAITLILAVLLGGMVGAGIVLGRNALRNYNAK
# Key:
# Assay in all cases: glycan array binding signal (z-score within array); higher = stronger binding
# Conditions in all cases: glycan notation: IUPAC condensed, linker removed
# [1] = target: Fuc(a1-2)Gal(b1-3)GalNAc(a1-3)[Fuc(a1-2)]Gal(b1-4)Glc
# Method in brief: (§1)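 Negative Z-scores can be read as non-binding. The Z-score is calculated within each array and then averaged across arrays of one protein sequence at different concentrations or buffers and across linkers. Arrays, 3228 in all, were curated from the Consortium for Functional Glycomics database and kept only where the protein sequence was available.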
# [2] = target: Fuc(a1-2)Gal(b1-3)GlcNAc(b1-3)GalNAc
# Method in brief: as §1
# [3] = target: Fuc(a1-2)Gal(b1-3)[Fuc(a1-4)]GlcNAc(b1-2)Man(a1-3)[Fuc(a1-2)Gal(b1-3)[Fuc(a1-4)]GlcNAc(b1-2)Man(a1-3)]Man(b1-4)GlcNAc(b1-4)GlcNAc
# Method in brief: as §1
# [4] = target: Fuc(a1-2)Gal6S(b1-3)GlcNAc6S
# Method in brief: as §1
# [5] = target: Fuc(a1-2)[Gal(a1-3)]Gal(b1-4)Glc
# Method in brief: as §1
# [6] = target: Fuc(a1-2)[Gal(a1-3)]Gal(b1-4)GlcNAc(b1-2)Man(a1-3)[Fuc(a1-2)[Gal(a1-3)]Gal(b1-4)GlcNAc(b1-2)Man(a1-6)]Man(b1-4)GlcNAc(b1-4)[Fuc(a1-6)]GlcNAc
# Method in brief: as §1
# [7] = target: Fuc(a1-2)[Gal(a1-3)]Gal(b1-4)GlcNAc(b1-3)[Fuc(a1-2)[Gal(a1-3)]Gal(b1-4)GlcNAc(b1-6)]GalNAc
# Method in brief: as §1
# [8] = target: Fuc(a1-2)[Gal(a1-3)]Gal(b1-4)[Fuc(a1-3)]GlcNAc(b1-3)GalNAc
# Method in brief: as §1
# [9] = target: Fuc(a1-2)[GalNAc(a1-3)]Gal(b1-3)GalNAc(a1-3)[Fuc(a1-2)]Gal(b1-4)GlcNAc
# Method in brief: as §1
# [10] = target: Fuc(a1-2)[GalNAc(a1-3)]Gal(b1-3)GlcNAc(b1-2)Man(a1-3)[Fuc(a1-2)[GalNAc(a1-3)]Gal(b1-3)GlcNAc(b1-2)Man(a1-6)]Man(b1-4)GlcNAc(b1-4)GlcNAc
# Method in brief: as §1
# [11] = target: Fuc(a1-2)[GalNAc(a1-3)]Gal(b1-4)[Fuc(a1-3)]GlcNAc(b1-3)GalNAc
# Method in brief: as §1
# [12] = target: Fuc(a1-3)[Gal(b1-4)]Glc6S
# Method in brief: as §1
# [13] = target: Fuc(a1-3)[Gal3S(b1-4)]Glc
# Method in brief: as §1
# [14] = target: Fuc(b1-3)GlcNAc
# Method in brief: as §1
# [15] = target: Gal(a1-4)Gal(b1-4)GlcNAc(b1-3)Gal(b1-4)Glc
# Method in brief: as §1
# [16] = target: Gal(b1-3)GlcNAc(b1-2)Man(a1-3)[Gal(b1-3)GlcNAc(b1-2)Man(a1-6)]Man(b1-4)GlcNAc(b1-4)GlcNAc
# Method in brief: as §1
# [17] = target: Gal(b1-3)[Fuc(a1-4)]GlcNAc(b1-2)Man
# Method in brief: as §1
# [18] = target: Gal(b1-4)GlcNAc(b1-2)Man(a1-3)[Gal(b1-4)GlcNAc(b1-2)Man(a1-6)][GlcNAc(b1-4)]Man(b1-4)GlcNAc(b1-4)[Fuc(a1-6)]GlcNAc
# Method in brief: as §1
# [19] = target: Gal3S(b1-4)[Fuc(a1-3)]GlcNAc6S
# Method in brief: as §1
# [20] = target: Gal3S6S(b1-4)GlcNAc
# Method in brief: as §1
# [21] = target: Gal3S6S(b1-4)GlcNAc6S
# Method in brief: as §1
# [22] = target: Gal4S(b1-4)GlcNAc
# Method in brief: as §1
# [23] = target: Gal6S(b1-4)GlcNAc6S
# Method in brief: as §1
# [24] = target: GalNAc(a1-3)Gal
# Method in brief: as §1
# [25] = target: GalNAc(b1-4)GlcNAc(b1-3)GalNAc(b1-4)GlcNAc
# Method in brief: as §1
# [26] = target: GalNAc4S6S(b1-4)GlcNAc
# Method in brief: as §1
# [27] = target: GlcNAc(b1-2)Gal(b1-3)GalNAc
# Method in brief: as §1
# [28] = target: GlcNAc(b1-3)Fuc
# Method in brief: as §1
# [29] = target: GlcNAc(b1-3)Gal(b1-4)GlcNAc(b1-2)Man(a1-3)[GlcNAc(b1-3)Gal(b1-4)GlcNAc(b1-2)Man(a1-6)]Man(b1-4)GlcNAc(b1-4)GlcNAc
# Method in brief: as §1
# [30] = target: GlcNAc(b1-3)Gal(b1-4)GlcNAc(b1-3)Gal(b1-4)GlcNAc(b1-2)[GlcNAc(b1-3)Gal(b1-4)GlcNAc(b1-3)Gal(b1-4)GlcNAc(b1-6)]Man(a1-6)[GlcNAc(b1-3)Gal(b1-4)GlcNAc(b1-3)Gal(b1-4)GlcNAc(b1-2)Man(a1-3)]Man(b1-4)GlcNAc(b1-4)[Fuc(a1-6)]GlcNAc
# Method in brief: as §1
# [31] = target: GlcNAc(b1-3)Gal(b1-4)GlcNAc(b1-3)Gal(b1-4)GlcNAc(b1-3)GalNAc
# Method in brief: as §1
# [32] = target: GlcNAc(b1-3)Gal(b1-4)GlcNAc(b1-6)[GlcNAc(b1-3)Gal(b1-3)]GalNAc
# Method in brief: as §1
# [33] = target: GlcNAc6S(b1-3)Gal(b1-4)GlcNAc
# Method in brief: as §1
# [34] = target: Man(a1-2)Man(a1-3)Man
# Method in brief: as §1
# [35] = target: Neu5Ac(a2-3)Gal(b1-4)GlcNAc(b1-2)Man
# Method in brief: as §1
# [36] = target: Neu5Ac(a2-3)Gal(b1-4)GlcNAc(b1-6)[Gal(b1-3)]GalNAc
# Method in brief: as §1
# [37] = target: Neu5Ac(a2-3)Gal(b1-4)[Fuc(a1-3)]GlcNAc(b1-3)Gal(b1-4)[Fuc(a1-3)]GlcNAc(b1-3)Gal(b1-4)[Fuc(a1-3)]GlcNAc
# Method in brief: as §1
# [38] = target: Neu5Ac(a2-3)[GalNAc(b1-4)]Gal(b1-4)Glc
# Method in brief: as §1
# [39] = target: Neu5Ac(a2-6)Gal(b1-4)GlcNAc(b1-2)Man(a1-3)[GlcNAc(b1-2)Man(a1-6)]Man(b1-4)GlcNAc(b1-4)GlcNAc
# Method in brief: as §1
# [40] = target: Neu5Ac(a2-6)Gal(b1-4)GlcNAc(b1-2)Man(a1-6)Man(b1-4)GlcNAc(b1-4)GlcNAc
# Method in brief: as §1
# [41] = target: Neu5Ac(a2-6)Gal(b1-4)GlcNAc(b1-2)Man(a1-6)[Man(a1-3)]Man(b1-4)GlcNAc(b1-4)GlcNAc
# Method in brief: as §1
# [42] = target: Neu5Ac(a2-6)Gal(b1-4)GlcNAc(b1-6)[Gal(b1-3)GlcNAc(b1-3)]Gal(b1-4)Glc
# Method in brief: as §1
# [43] = target: Neu5Ac(a2-6)GlcNAc(b1-4)GlcNAc
# Method in brief: as §1
# [44] = target: Neu5Ac(a2-8)Neu5Ac(a2-3)[GalNAc(b1-4)]Gal(b1-4)Glc
# Method in brief: as §1
# [45] = target: Neu5Ac9Ac(a2-6)Gal(b1-4)GlcNAc
# Method in brief: as §1
binder,measurement,setting,value
B1,glycan array binding signal (z-score),[1],0.119
same,glycan array binding signal (z-score),[2],-0.55
same,glycan array binding signal (z-score),[3],0.002
same,glycan array binding signal (z-score),[4],2.91
same,glycan array binding signal (z-score),[5],0.055
same,glycan array binding signal (z-score),[6],-0.233
same,glycan array binding signal (z-score),[7],0.857
same,glycan array binding signal (z-score),[8],1.59
same,glycan array binding signal (z-score),[9],1.11
same,glycan array binding signal (z-score),[10],-0.965
same,glycan array binding signal (z-score),[11],0.633
same,glycan array binding signal (z-score),[12],1.46
same,glycan array binding signal (z-score),[13],-0.538
same,glycan array binding signal (z-score),[14],0.034
same,glycan array binding signal (z-score),[15],0.032
same,glycan array binding signal (z-score),[16],1.41
same,glycan array binding signal (z-score),[17],2.68
same,glycan array binding signal (z-score),[18],-0.511
same,glycan array binding signal (z-score),[19],2.08
same,glycan array binding signal (z-score),[20],0.861
same,glycan array binding signal (z-score),[21],16.9
same,glycan array binding signal (z-score),[22],-0.728
same,glycan array binding signal (z-score),[23],4.99
same,glycan array binding signal (z-score),[24],-0.563
same,glycan array binding signal (z-score),[25],-0.667
same,glycan array binding signal (z-score),[26],5.1
same,glycan array binding signal (z-score),[27],-0.1
same,glycan array binding signal (z-score),[28],0.1
same,glycan array binding signal (z-score),[29],-0.684
same,glycan array binding signal (z-score),[30],-0.222
same,glycan array binding signal (z-score),[31],0.801
same,glycan array binding signal (z-score),[32],-0.084
same,glycan array binding signal (z-score),[33],0.081
same,glycan array binding signal (z-score),[34],-0.72
same,glycan array binding signal (z-score),[35],2.37
same,glycan array binding signal (z-score),[36],-0.035
same,glycan array binding signal (z-score),[37],-1.71
same,glycan array binding signal (z-score),[38],-0.397
same,glycan array binding signal (z-score),[39],1.21
same,glycan array binding signal (z-score),[40],2.29
same,glycan array binding signal (z-score),[41],1.66
same,glycan array binding signal (z-score),[42],-0.436
same,glycan array binding signal (z-score),[43],0.29
same,glycan array binding signal (z-score),[44],1.61
same,glycan array binding signal (z-score),[45],-0.542
